PubChem BioAssay (NCI)
The panel holds about 79,000 compounds, 15% with a hit somewhere; the sample as a whole holds those more often. The source made the active and inactive calls. Rule as the data show it: active = growth inhibition above about 70%; inactive = the rest.

Assays:
[1] = NCI Yeast Anticancer Drug Screen. Data for the rad50 strain (AID 155);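 also: 0% = growth of vehicle-only cultures of the same strain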; details: S. cerevisiae rad50 strain growth inhibition; at 50.0 µM; hits give high values
Method in brief: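 A DNA repair-deficient yeast mutant serves as the test organism; compound-induced growth inhibition is calculated against vehicle-treated cells.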

[2] = NCI Yeast Anticancer Drug Screen. Data for the mec2-1 strain (AID 157); details: S. cerevisiae mec2-1 strain, at 50.0 µM, hits give high values
Method in brief: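 Compounds were applied to mec2-1 yeast cells. Their growth was then compared with that of vehicle-treated cultures to give growth inhibition.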

[3] = NCI Yeast Anticancer Drug Screen. Data for the sgs1 mgt1 strain (AID 161);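 also: 0% = growth of cultures given vehicle only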; details: S. cerevisiae sgs1 mgt1 strain, at 50.0 µM, hits give high values
Method in brief: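 This yeast growth screen uses a strain with defined DNA-repair lesions; compound-treated growth is compared with vehicle-treated growth.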

[4] = NCI Yeast Anticancer Drug Screen. Data for the cln2 rad14 strain (AID 165);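 also: 0% = growth equal to vehicle treated cultures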; details: S. cerevisiae cln2 rad14 strain, at 50.0 µM, hits give high values
Method in brief: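 Strain: cln2 rad14 yeast, altered in cell cycle control and DNA damage repair. Read-out: growth inhibition vs vehicle.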

[5] = NCI Yeast Anticancer Drug Screen. Data for the bub3 strain (AID 167); details: S. cerevisiae bub3 mutant strain, at 50.0 µM, hits give high values
Method in brief: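 Inhibition values come from growth of compound-treated mutant yeast normalised to vehicle-treated controls.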

[6] = NCI Yeast Anticancer Drug Screen. Data for the mlh1 rad18 strain (AID 175); details: S. cerevisiae mlh1 rad18 strain growth inhibition; at 50.0 µM; hits give high values
Method in brief: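 A repair-deficient yeast strain is exposed to test compound, and growth is scored relative to vehicle-treated controls.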

Measured: growth inhibition

CC(C#N)(Nc1ccccc1)c1ccccc1 (stereo not given)
inactive: [1] 0.6% | [2] 6.75% | [3] 6.9% | [4] -32.6% | [5] -10.7% | [6] -6.4%

CCC1(O)c2ccccc2CCC1C (stereo not given)
inactive: [1] 12.8% | [2] -15.8% | [3] -15.3% | [4] -29.9% | [5] -33.1% | [6] -19.9%

CCOC(=O)CN(C)C#N
inactive: [1] -16.9% | [2] -33.3% | [3] -44% | [4] -5.3% | [5] -31.6% | [6] -2.15%

N#Cc1c(N2CCCC2)ncn(Cc2ccccc2)c1=S
inactive: [1] -10.9% | [2] -15.1% | [3] -8.4% | [4] -25.1% | [5] -5.1% | [6] -0.2%

CCCCN(CCCC)CC(C)O (stereo not given)
inactive: [1] -21.8% | [2] -35.8% | [3] -22.4% | [4] 16.9% | [5] -12.9% | [6] -18.6%

CC(=O)c1c(C)cc(C(C)(C)C)cc1C
inactive: [1] 18.4% | [2] -1.1% | [3] 12.8% | [4] -0.55% | [5] 9.3% | [6] 13.8%

N#C/C(=C\C=C\c1ccccc1)C(N)=O
inactive: [1] -57.8% | [2] -27.6% | [3] -27.4% | [4] -7.45% | [5] -51.5% | [6] -49.8%

CC(=N\N=C(c1ccccc1)c1ccccc1)/C(C)=N/N=C(c1ccccc1)c1ccccc1
inactive: [1] -22.1% | [2] -8.15% | [3] -13.8% | [4] -9% | [5] -1.15% | [6] -17.8%

CN(C)C12CCC(c3ccccc31)c1ccccc12
inactive: [1] 29.8% | [2] 20.8% | [3] 27.4% | [4] 8.6% | [5] 36.5% | [6] 4.25%

O=c1c([OH2+])c(-c2ccc(O)cc2[O-])oc2cc(O)cc([O-])c12.O=c1c([OH2+])c(-c2ccc(O)cc2[O-])oc2cc(O)cc([O-])c12.[Ti+4]
inactive: [1] -43.4% | [2] 27.2% | [3] 7.95% | [4] 8.2% | [5] 2.55% | [6] 10.2%

O=c1c2c(-c3ccccc3)onc2n(-c2ccccc2)c(=O)n1-c1ccccc1
inactive: [1] -20.4% | [2] 4.5% | [3] 13.2% | [4] -10.6% | [5] -4.2% | [6] 36.5%

CCOC(=O)N1Cc2cc3ccccc3nc2C1CC(=O)O (stereo not given)
inactive: [1] -14.8% | [2] 11.9% | [3] -3.6% | [4] -28.1% | [5] -1.65% | [6] -24.8%

S=c1c2ccccc2c(=S)n2n1CC=CC2
inactive: [1] 7.6% | [2] 6.95% | [3] 2.3% | [4] 0% | [5] 16.8% | [6] 15.7%

COC(=O)c1cccc2c1ccc1ccc3ccccc3c12
inactive: [1] -7.9% | [2] -19.4% | [3] -7.05% | [4] -84.5% | [5] -10.2% | [6] -17.9%

CC1(CO)C(O)CCC2(C)C1C(O)CC1CC3CC12CCC3(O)CO (stereo not given)
inactive: [1] -12.8% | [2] -17.9% | [3] 1.3% | [4] -0.8% | [5] -21.1% | [6] -22.1%

CC(=O)OCc1cn(S(=O)(=O)c2ccc(C)cc2)cn1
inactive: [1] 17.9% | [2] -2.45% | [3] 19.1% | [4] -2.65% | [5] 11.6% | [6] -51.9%

CN(C)CCC(O)(c1ccccc1)C(O)(CCN(C)C)c1ccccc1 (stereo not given)
inactive: [1] -3.15% | [2] -14.8% | [3] -8.45% | [4] -8.85% | [5] -13.8% | [6] -16.4%

O=[N+]([O-])c1ccc(CCCc2ccc([N+](=O)[O-])cc2)cc1
inactive: [1] 39.6% | [2] 7.35% | [3] 58.9% | [4] -41.2% | [5] 11.6% | [6] 15.1%

Cc1cc(N)c(NC2OC(CO)C(O)C2O)cc1C (stereo not given)
inactive: [1] -25.1% | [2] 0.8% | [3] 4.75% | [4] -43.1% | [5] 41.1% | [6] 19.7%

O=C(OCC1OC=C(OC(=O)c2ccccc2)C1OC(=O)c1ccccc1)c1ccccc1 (stereo not given)
inactive: [2] 11.7% | [3] 32.3% | [4] 24.9% | [5] -1.85% | [6] 60%
active: [1] 91.8%
